# Source: PubChem BioAssay (NCATS)
# Values joined by “and” are separate entries in the source; they are usually repeats but may differ in a detail not shown here. Identical values can stand only once. Records with an inconclusive call do not appear. Values without a mark were called inactive. Active and inactive are the calls of the source. The call rests on the fitted dose curve; in most records, active means well fitted inhibition curve with a large enough effect in the signal ratio, with a control signal flat (not every such curve was filed as active); inconclusive means small, poorly fitted or top-dose-only effect, or effect the other way, or a change in a side signal; inactive means flat fitted curve, though single readings scatter; the % refers to the signal ratio.
# Target: Peroxisome proliferator-activated receptor gamma (Homo sapiens) (UniProt P37231)
# Sequence (P37231 whole entry, looked up): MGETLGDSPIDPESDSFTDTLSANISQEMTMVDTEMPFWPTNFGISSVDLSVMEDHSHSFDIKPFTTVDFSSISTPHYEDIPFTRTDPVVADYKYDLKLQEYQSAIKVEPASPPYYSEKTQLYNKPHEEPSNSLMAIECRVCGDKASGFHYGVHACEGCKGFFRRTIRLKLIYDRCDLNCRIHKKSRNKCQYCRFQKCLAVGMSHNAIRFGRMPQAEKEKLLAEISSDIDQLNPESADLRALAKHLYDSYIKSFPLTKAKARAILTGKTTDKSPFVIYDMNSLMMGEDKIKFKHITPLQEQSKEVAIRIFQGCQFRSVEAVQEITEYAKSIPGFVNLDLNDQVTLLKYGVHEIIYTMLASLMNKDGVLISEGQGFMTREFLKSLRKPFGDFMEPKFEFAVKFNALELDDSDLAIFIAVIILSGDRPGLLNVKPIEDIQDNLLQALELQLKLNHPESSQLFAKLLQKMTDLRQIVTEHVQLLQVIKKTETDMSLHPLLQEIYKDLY
# Assay: qHTS assay for small molecule antagonists of peroxisome proliferator-activated receptor gamma signaling (AID 588537);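 on activity, negative = inhibition: reporter cells co-stimulated with 50 nM rosiglitazone agonist during compound treatment; % of control where 0% means no effect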
# Details: HEK293 PPARg-UAS-bla, beta-lactamase ratio, antagonist mode; series mostly up to 76.8 µM; activity, negative = inhibition: at the top concentration
# Description: NIH Chemical Genomics Center [NCGC]
# U.S. Environmental Protection Agency [EPA]
# National Institutes of Environmental Health Sciences [NIEHS]
# National Toxicology Program [NTP]
# The Peroxisome proliferator-activated receptors (PPARs) are lipid-activated transcription factors of the nuclear receptor superfamily with three distinct subtypes namely PPAR alpha, PPAR delta (also called PPAR beta) and PPAR gamma. All these subtypes heterodimerizes with Retinoid X receptor (RXR) and these heterodimers regulate transcription of various genes. PPAR-gamma (glitazone receptor) ligands have been used in the treatment of type 2 diabetes and dyslipidaemia. It is involved in the regulation of glucose and lipid metabolism. PPAR-gamma activates certain genes like Paraoxonase 1 which is responsible for hydrolyzing organophosphates. PPAR-gamma ligands may also be therapeutically important in the treatment of coronary artery disease, obesity and cancer and atherosclerosis.
# NCGC Assay Protocol Summary
# Using a beta-lactamase reporter-gene under control of Peroxisome Proliferator-Activated-gamma (PPAR-gamma) response element, a cell-based assay [GeneBLAzer PPAR-gamma-UAS-bla assay developed by Invitrogen] was used to measure PPAR-gamma ligands signaling. GeneBLAzer PPAR-gamma-UAS-bla-HEK293 cells were used with assay medium containing 1% charcoal/dextran treated FBS. The assay was performed in clear bottom black Greiner 1536-well plates. Library compounds were measured for their ability to inhibit the reporter gene activity. Compounds were screened in a titration series in 1536-well format. The fluorescence intensity (405 nm excitation, 460/530 nm emission) was measured using an EnVision plate reader. Data was normalized relative to Rosiglitazone control (50 nM, 100%), and DMSO only wells (basal, 0%). Concentration-response titration points for each compound were fitted to the Hill equation yielding concentrations of half-maximal inhibition (IC50) and maximal response (efficacy) values.
# qHTS protocol for PPAR-gamma beta-lactamase assay in antagonist mode
# [Step] [Parameter] [Value] [Description]
# 1. Reagent; 5 uL; 3000 cells/well
# 2. Incubation; 37 C for 6-6.5 hrs
# 4. Controls (GW9662, PPAR-gamma antagonist); 23 nL,
# 5. Agonist (Stimulator); 1uL; Rosiglitazone at 50 nM (final) concentration
# 6. Incubation; 37 C for 16 hrs
# 7. Detection reagent; 1 uL of CCF4-dye
# 8. Incubation; RT for 2 hrs
# 9. Detection; Fluorescence; Envision plate reader
SMILES,Potency,"activity, negative = inhibition [%]"
CC(=O)[C@H]1CC[C@H]2[C@@H]3CCC4=CC(=O)CC[C@]4(C)[C@H]3CC[C@]12C,inactive,–
c1ccc(Nc2cccc3ccccc23)cc1,39.8 µM (active) and 44.7 µM (active),–
COC1=CC(=O)OC(CCc2ccc3c(c2)OCO3)C1 (stereo not drawn),–,-10.2
COC(=O)c1ccccc1C(=O)OC,inactive,–
C[C@@H]1Cc2c(Cl)cc(C(=O)N[C@@H](Cc3ccccc3)C(=O)O)c(O)c2C(=O)O1,2 µM (active),–
CC(C)COC(=O)c1ccccc1C(=O)OCC(C)C,–,-15.3
Cc1ccc2cc3c(ccc4ccccc43)c3c2c1CC3,–,-1.06
C[C@H]1O[C@H](OC2[C@@H](O)[C@@H](O)C(O)[C@H](O)[C@H]2O)[C@@H](N)C[C@@H]1N=C(N)C(=O)O (stereo partly drawn),–,-0.161
CCOP(=S)(OCC)SCSCC,–,2.11
Cc1ccccc1O,–,1.58
CC(C)OC(=O)Nc1ccccc1,–,3.07
c1ccc2c(c1)-c1cccc3cccc-2c13,–,1.28
CCCCOP(=O)(O)OCCCC,–,3.25
